The sample as a whole holds a higher share of hits than the screen did.
DUX4 txn inh: DUX4-mediated transcription inhibition; activity change, negative = inhibition, % (no concentration beside the values); 37,000 tested, 0.8% active; 293T-iDUX4 ZSCAN4-Gaussia luciferase reporter, 24 h; stronger effect = lower value;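 active = mean inhibition of at least 10% in the main channel, exceeding the control channel by a set limit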
Each line names hits and unclear results; the compound was inactive in the other large screens; ! = a repeat was not active.

CCCN1[C@@H]2c3ccc(-c4ccccc4)c(=O)n3C[C@@H]2[C@@H](CO)[C@@H]1C(=O)NCC1CC1	none
CN(C)C(=O)c1cccc(-c2ccc(C3[C@@H]4CN(Cc5ccccc5F)C[C@H]3N4)cc2)c1 (stereo partly drawn)	DUX4 txn inh -18!
CCCN1C[C@H](C)[C@@H](OC)CN(C)C(=O)c2cc(NC(=O)c3ccccc3F)ccc2OC[C@@H]1C	none
C/C=C/c1ccc2c(c1)O[C@H](CN(C)C(=O)c1ccccn1)[C@@H](C)CN([C@@H](C)CO)S2(=O)=O	none
CC(C)[C@H]1C(=O)N[C@@H](c2ccccc2)CC=CC[C@H](C)Oc2ccccc2C(=O)N1C (mixture of isomers)	none
CCCC(=O)N1CCC2(CC1)CN(Cc1ccc(Cl)cc1)[C@@H](CO)c1[nH]c3cc(OC)ccc3c12	DUX4 txn inh -50
C[C@H](CO)N1C[C@H](C)[C@@H](CN(C)S(=O)(=O)c2ccc(F)cc2)OCc2ccccc2-c2c(n(C)c3ccccc23)C1=O	none
O=C(C1CCOCC1)N1C[C@@H]2N[C@H](C1)C2c1ccc(-c2cncnc2)cc1 (stereo partly drawn)	none
O=C(Nc1ccccc1)N1C[C@@H]2N[C@H](C1)C2c1ccc(-c2cccnc2)cc1 (stereo partly drawn)	DUX4 txn inh -52
CN(C)C(=O)[C@H]1[C@H](CO)[C@H]2Cn3c(ccc(-c4ccccc4F)c3=O)[C@@H]1N2C	none
COc1ccccc1C(=O)Nc1ccc2c(c1)C(=O)N(C)[C@@H]1CC[C@H](CC(=O)NCCc3ccncc3)O[C@H]1CO2	none
CC(C)CC#Cc1ccc([C@@H]2[C@H]3CN(S(=O)(=O)Cc4ccccc4)CCCCN3[C@H]2CO)cc1	none
CN1C(=O)c2cc(NC(=O)Nc3ccc(Cl)cc3)ccc2OC[C@H]2O[C@@H](CC(=O)NCCN3CCCCC3)CC[C@@H]21	none
CC(C)(O)C#Cc1ccc([C@H]2[C@@H](CO)N3CCCCN(C(=O)c4ccc(F)cc4)C[C@H]23)cc1	none
CCCC#Cc1ccc([C@@H]2[C@@H](CO)N3C(=O)CN(C(=O)c4cccc(F)c4)C[C@H]23)cc1	none
COc1ccc(C#Cc2cnc3c(c2)C(=O)N([C@@H](C)CO)C[C@H](C)[C@H](CN(C)CC2CC2)O3)cc1	none
OC[C@@H]1[C@@H](c2ccc(C#Cc3ccccc3F)cc2)[C@@H]2CN(Cc3cncnc3)CCCCN12	none
CCCNC(=O)N1CC2(CN(Cc3ccc(F)cc3)C2)c2c([nH]c3cc(OC)ccc23)[C@@H]1CO	DUX4 txn inh -37
COc1ccc2c3c(n(C)c2c1)[C@H](CO)N(CC1CC1)CC31CN(C(=O)c2ccc(F)cc2)C1	DUX4 txn inh -37
O=C(CN1CCOCC1)N1CCCCN2[C@H](CO)[C@H](c3ccc(/C=C/c4ccccc4)cc3)[C@H]2C1	none
CN1CCN(C(=O)C[C@H]2CC[C@@H]3[C@H](COC[C@@H](O)CN3CC3CCOCC3)O2)CC1	none
CC(C)C#Cc1ccc([C@@H]2[C@H]3CN(C(=O)c4ccc(F)cc4)CCCCN3[C@H]2CO)cc1	DUX4 txn inh -26
CO[C@H]1CN(C)C(=O)c2ccc(NC(=O)Cc3ccccc3)cc2OC[C@H](C)N(C(C)=O)C[C@H]1C	none
CO[C@H]1CN(C)C(=O)c2ccc(NC(=O)C3CC3)cc2OC[C@H](C)N(Cc2cncnc2)C[C@H]1C	none
COc1ccc(CN2CC3(C2)CN(Cc2ccc4c(c2)OCO4)[C@H](CO)c2[nH]c4cc(OC)ccc4c23)cc1	DUX4 txn inh -58
CN1c2ccc(-c3ccccc3)cc2[C@H]2[C@H](CCN2C(=O)CC2CC2)[C@H]1CO	none
C[C@@H]1CN([C@H](C)CO)C(=O)c2ccccc2-c2ccccc2CO[C@@H]1CN(C)S(=O)(=O)c1cccc(F)c1	none
C/C=C/c1ccc([C@@H]2[C@@H](CO)N3CCCCN(S(=O)(=O)c4ccc(F)cc4)C[C@H]23)cc1	none
C/C=C/c1ccc([C@H]2[C@@H](CO)N3CCCCN(S(=O)(=O)c4cccc(C)c4)C[C@@H]23)cc1	DUX4 txn inh -44
CCCNC(=O)N1CC2(CN(C)C2)c2c([nH]c3cc(OC)ccc23)[C@H]1CO	none
O=S(=O)(c1ccc(F)cc1)N1CCCCN2[C@@H](CO)[C@H](c3ccc(C#CC4CC4)cc3)[C@@H]2C1	DUX4 txn inh -26
CCCC#Cc1ccc([C@H]2[C@H](CO)N3CCCCN(CC4CCOCC4)C[C@@H]23)cc1	none
Cc1ccc(-c2ccc(C3[C@@H]4CN(Cc5ccccc5)C[C@H]3N4)cc2)cc1 (stereo partly drawn)	none
CO[C@H]1CN(C)C(=O)c2cc(NC(=O)Nc3c(C)noc3C)ccc2OC[C@@H](C)N(CC2CC2)C[C@H]1C	none
C[C@H](CO)N1C[C@H](C)[C@H](CN(C)S(=O)(=O)c2cccc(F)c2)OCc2ccccc2-c2ccccc2C1=O	DUX4 txn inh -20.8
CN(C)C(=O)c1ccc(-c2ccc(C3[C@@H]4CN(Cc5cncnc5)C[C@H]3N4)cc2)cc1 (stereo partly drawn)	none
CC(C)NC(=O)N1Cc2cc(C(=O)NC3CCCCC3)nc(-c3cccc(-c4cccnc4)c3)c2[C@H]1CCO	none
COc1ccccc1C(=O)Nc1ccc2c(c1)OC[C@@H](C)N(CC1CC1)C[C@@H](C)[C@H](OC)CN(C)C2=O	none
COc1ccc2c3c(n(C)c2c1)[C@H](CO)N(CC1CC1)CC31CN(Cc2ccc(F)cc2)C1	none
CCCNC(=O)N1CC2(C1)CN(Cc1ccc(F)cc1)[C@@H](CO)c1[nH]c3cc(OC)ccc3c12	none
CC(C)C#Cc1ccc([C@H]2[C@@H](CO)N3CCCCN(C(=O)c4ccc(F)cc4)C[C@H]23)cc1	DUX4 txn inh -40.1
COCC(=O)N1CC2(CCN(Cc3ccccc3Cl)CC2)c2c([nH]c3cc(OC)ccc23)[C@H]1CO	none
O=C(Nc1cccc(F)c1)N1C[C@@H]2N[C@H](C1)C2c1ccc(-c2cncnc2)cc1 (stereo partly drawn)	none
CCC(=O)NC[C@H]1[C@H](c2ccccc2)[C@H](CO)N1C(=O)C1CCC1	none
Cc1ccccc1-c1ccc(C2[C@@H]3CN(C(=O)c4cnccn4)C[C@H]2N3)cc1 (stereo partly drawn)	none
COc1cccc(CN2C[C@@H]3N[C@H](C2)C3c2ccc(-c3ccccc3C)cc2)c1 (stereo partly drawn)	DUX4 txn inh -35!
COc1cccc(S(=O)(=O)N2CCCCN3[C@H](C2)[C@H](c2ccc(-c4cccnc4)cc2)[C@@H]3CO)c1	DUX4 txn inh -35
CCCNC(=O)[C@@H]1[C@@H](CO)[C@@H]2Cn3c(ccc(C4=CCCCC4)c3=O)[C@@H]2N1C(=O)c1cnccn1	none
COc1cccc(CN2[C@@H]3CNC[C@H]2C3c2ccc(-c3ccc(C#N)cc3)cc2)c1 (stereo partly drawn)	none
COc1ccc(NC(=O)N(C)C[C@@H]2Oc3ccc(N(C)C)cc3C(=O)N([C@@H](C)CO)C[C@@H]2C)cc1	none
CO[C@H]1CN(C)C(=O)c2cc(NS(=O)(=O)c3cn(C)cn3)ccc2OC[C@@H](C)N(CC2CC2)C[C@@H]1C	none
COc1ccc2c3c([nH]c2c1)[C@@H](CO)N(Cc1ccc(F)cc1)CC31CN(C)C1	none
COc1ccc(C#Cc2ccc([C@H]3[C@H]4CN(C(=O)Nc5ccccc5F)CCCCN4[C@H]3CO)cc2)cc1	none
Fc1cccc(CN2[C@@H]3CNC[C@H]2C3c2ccc(-c3ccccc3)cc2)c1 (stereo partly drawn)	none

Assay outcomes (PubChem BioAssay)
